An excerpt weighted towards active compounds, which were near 11% of everything screened.
IMPase Li inh = IMPase inhibition in cells with lithium potentiation; Potency, µM (titrated, usually from 59.4 µM), for the others: top-dose activity, negative = IMPase inhibition, actives largely listed as inhibitors; CHO-M1 cells, IP1 TR-FRET (IP-One), carbachol + lithium; 210,000 compounds, 0.35% hits;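 note: IP1 builds up when IMPase is blocked and the TR-FRET signal falls; potency is the fitted concentration of half-maximal effect; plate controls were basal vehicle for no effect and high inhibitor control for full effect; nearly all actives have a fitted effect of over 50% in size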
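Lithium-sensitised IP1 accumulation assay; M1-expressing CHO cells treated 30 min at 37C with compound. Competitive antibody detection by time-resolved FRET followed a 10 min room-temperature lysis step.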
NPSR antag = blocks cAMP signaling of the human neuropeptide S receptor; AID 1461; CHO-NPSR cells, cAMP TR-FRET, antagonist mode; 220,000 compounds, 1% hits; Potency, µM (doses to about 38.3 µM), inactives show top-dose activity change, negative = inhibition, usual class: inhibitors; note: potency is the fitted concentration of half-maximal effect; nearly all actives have a fitted effect of over 50% in size
PNC inhibitor = blocks assembly of the perinucleolar compartment; 140,000 compounds, 3.1% hits; activity change (PNC), negative = inhibition, % at 10 µM; PC3M PTB-GFP, PNC prevalence imaging, 16 h; active compounds read low; AID 2417;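 active = readout at or below -70, meaning at least 70% loss of cells showing the perinucleolar compartment, a nuclear body marking cancer cells; inconclusive = readout between -30 and a set limit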;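 note: plate controls were DMSO wells for no effect and camptothecin positive control wells for full effect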
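Compounds are pinned in duplicate onto adhered PC3M cells stably expressing GFP-tagged PTB and incubated 16 h at 37 C. Cells are then fixed, nuclei stained with Hoechst, and PNC-positive cells counted.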
HPGD block = inhibitors of human 15-hydroxyprostaglandin dehydrogenase (HPGD) | purified HPGD, NADH fluorescence kinetic, PGE2 substrate | 150,000 compounds, 4.3% hits | Potency, µM, without a hit: top-dose activity change, negative = inhibition, most hits filed as inhibitors; active = well fitted inhibition curve with a large enough effect, not every such curve was filed as active; inconclusive = small, poorly fitted or top-dose-only effect, or another doubt; inactive = no such curve, though single readings can be large or run the other way; note: potency is the fitted concentration of half-maximal effect
Target sequence (P15428 whole entry, looked up): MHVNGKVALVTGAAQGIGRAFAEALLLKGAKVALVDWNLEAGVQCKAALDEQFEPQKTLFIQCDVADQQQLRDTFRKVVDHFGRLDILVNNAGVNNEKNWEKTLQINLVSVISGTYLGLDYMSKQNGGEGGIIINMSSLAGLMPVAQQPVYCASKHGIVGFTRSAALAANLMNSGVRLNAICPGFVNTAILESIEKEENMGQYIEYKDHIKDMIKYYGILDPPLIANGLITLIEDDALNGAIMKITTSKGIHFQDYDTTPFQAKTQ
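20 nM HPGD preincubated 15 min at room temperature with compound in 50 mM Tris-HCl pH 8, 0.01% Tween 20. Started with 1 mM NAD+ and 30 uM prostaglandin E2; NADH fluorescence (360/450 nm) read 5 times over 30-s intervals, last minus first.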
ALDH1A1 inh = ALDH1A1 (human) enzyme inhibition; P00352; Purified ALDH1A1, NADH fluorescence, propionaldehyde substrate; Potency, µM (doses to about 75.3 µM), inactives show top-dose activity, negative = inhibition, most hits filed as inhibitors; 220,000 compounds, 7.3% hits; active = well fitted inhibition curve with a large enough effect, not every such curve was filed as active; inconclusive = small, poorly fitted or top-dose-only effect, or another doubt; inactive = no such curve, though single readings can be large or run the other way;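 note: potency is the fitted concentration of half-maximal effect; plate controls were no enzyme wells and a reference inhibitor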
Target sequence (P00352 whole entry, looked up): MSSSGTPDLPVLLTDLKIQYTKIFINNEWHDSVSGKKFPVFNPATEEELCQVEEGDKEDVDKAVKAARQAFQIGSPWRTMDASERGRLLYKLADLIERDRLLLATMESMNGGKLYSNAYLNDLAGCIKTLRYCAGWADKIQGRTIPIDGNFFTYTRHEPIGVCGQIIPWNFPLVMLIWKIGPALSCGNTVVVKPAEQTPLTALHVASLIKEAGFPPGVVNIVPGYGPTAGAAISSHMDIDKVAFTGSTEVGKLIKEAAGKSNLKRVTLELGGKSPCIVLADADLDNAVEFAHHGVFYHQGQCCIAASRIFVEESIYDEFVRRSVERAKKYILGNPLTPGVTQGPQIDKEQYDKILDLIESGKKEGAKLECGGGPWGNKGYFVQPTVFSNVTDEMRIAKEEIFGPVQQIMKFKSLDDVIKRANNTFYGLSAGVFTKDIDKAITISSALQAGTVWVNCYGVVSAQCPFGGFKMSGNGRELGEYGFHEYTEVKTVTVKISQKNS
IMPase cell inh = IMPase inhibition in cells; CHO-M1 cells, IP1 accumulation, HTRF TR-FRET ratio; P97697; AID 901; 120,000 tested, under 10 active; inhibition (IP1 accumulation), % at 46.1 µM; active = well fitted curve in the direction sought with a large enough effect in the signal ratio, not every such curve was filed as active; inconclusive = small, poorly fitted or top-dose-only effect, or a change in a side signal; inactive = no such curve, though single readings can be large or run the other way; the % refers to the signal ratio;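 note: cells stimulated with carbachol in lithium chloride buffer; plate controls were DMSO basal wells for no effect and reference inhibitor wells for full effect; higher means more IMPase inhibition seen as more IP1 and lower FRET ratio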
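In this qHTS, compounds (final up to 46 uM) act on CHO-M1 cells that are then activated through the M1 receptor with carbachol, in pH 7.4 buffer containing 50 mM LiCl, for 30 min. IP1 accumulation is quantified by the IP-One immunoassay.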
Active calls of the source: *; ? = inconclusive; . = no result shown; [ ] = dose if it differs, or a comment. Unless noted, calls come from the whole dose curve; as a rule, active = well fitted curve in the direction sought with a large enough effect; inconclusive = small, poorly fitted or top-dose-only effect, or another doubt; inactive = no such curve, though single readings can be large; an effect the other way counts as inactive or inconclusive. Unless noted, % is set by controls: 0 for no effect and ±100 for the full control effect.

SMILES | IMPase Li inh | NPSR antag | PNC inhibitor | HPGD block | ALDH1A1 inh | IMPase cell inh
O=C(CSc1oc(-c2cccs2)nc1S(=O)(=O)c1ccccc1)NC1CCCCC1 | -11.6%[38.3 µM] | -15.6%[46.1 µM] | 18.8 | ? | ? | 0.2
CC1=NN(c2ccccc2)C(=O)/C1=C/c1cccs1 | 11.4% | 14.4% | ? | 31.6µM* | 14.1µM* | .
c1ccc(CN=C2NN=C(c3cc4ccccc4o3)CS2)cc1 | 8.5% | -20.1% | -11.1 | 15.8µM* | 28.2µM* | .
Cc1nc2cc(N3CCN(C)CC3)c(NC(=O)Cc3ccccc3)cc2c(=O)n1Cc1ccccc1 | . | 0.1%[46.1 µM] | 44.4 | . | 17.8µM* | 1.8
COc1ccc(O)c(-c2cc(-c3ccccc3[N+](=O)[O-])[nH]n2)c1 | -6.9% | -5.7% | -24.5 | 22.4µM* | 0.2% | .
O=C(Cc1ccccc1)NCCc1cccc(Cl)c1 | -0.8%[38.3 µM] | 2.8%[46.1 µM] | -25.6 | 10µM* | ? | -1.0
CCOC(=O)c1sc(=S)n(-c2ccc(F)c(F)c2)c1N | 1.5%[38.3 µM] | ? | -14.3 | ? | 12.6µM* | 0.1
COc1ccc2c(c1)c(=O)c(C(=O)c1ccccc1)cn2Cc1ccc(C)cc1 | 6.6% | -52.0% | 24.4 | -4.6% | ? | .
CCc1ccc(NC(=S)NC2CCN(Cc3ccccc3)CC2)cc1 | 10.6% | 3.5% | 90.7 | -20.0% | 20µM* | .
CN(c1cccc(NC(=O)CSc2ccc(Cl)cc2)c1)S(C)(=O)=O | 31.7%[38.3 µM] | -17.9%[46.1 µM] | -16.6 | -23.0% | 2.6% | -1.3
N#C/C(=C(/O)COc1ccccc1)c1nnc2n1CCCCC2 | -4.3% | 5.8% | . | . | 7.94µM* | .
N#CC1=C(S)N(c2ccccc2)C(c2cccs2)NC1=O (configuration not stated) | -4.4% | ? | 35.3 | 31.6µM* | 20µM* | -2.2
Cc1ccc(N(Cc2ccco2)C(=O)c2cccc(S(=O)(=O)N(C)C)c2)cc1 | 37.1%[38.3 µM] | -26.7%[46.1 µM] | 31.5 | 3.2% | 25.1µM* | 12.8
CCCc1cc2c(=O)c(-c3cscn3)c(C(=O)OCC)oc2cc1O | 16.2% | -19.7% | . | . | ? | .
COc1ccc(NC(=O)CSc2nc(-c3cccc(C)c3)[nH]c2-c2ccccc2)cc1OC | . | . | . | . | . | 11.4
COc1ccc(-c2[nH]ncc2CN2CCCC(C(=O)c3cccc(OC)c3)C2)cc1 (configuration not stated) | 19.0% | 25.5% | . | . | 3.6% | .
COc1ccc2c(c1)c(C(=O)OCCN(C)C)c(C)n2C | 9.8%[38.3 µM] | -5.3%[46.1 µM] | 13.4 | -4.0% | 5.4% | -4.0
CCOC(=O)CCCc1sc(N)nc1-c1[nH]c(=O)[nH]c1C | -4.6%[38.3 µM] | -14.6%[46.1 µM] | 14.5 | 31.6µM* | 12.6µM* | -1.7
Fc1ccc(C2CCCN2Cc2nc(CC3CC3)no2)cc1 (configuration not stated) | 2.3% | 11.8% | . | . | 5.8% | .
Cc1ccc(NC(=O)c2ccc3c(c2)C(=O)N(CC2CCCO2)C3=O)cc1C (configuration not stated) | 22.1% | 14.1% | . | . | 3.16µM* | .
CC(C)(C)c1nc(S(=O)(=O)c2ccc(Cl)cc2)c(N2CCOCC2)o1 | 0.5%[38.3 µM] | ? | 40.9 | -13.4% | 17.8µM* | -0.8
Cc1ccc2c(c1)C1CN(C)CCC1N2CC(=O)N(C)c1ccccc1 (configuration not stated) | -4.0%[38.3 µM] | -6.9%[46.1 µM] | ? | 1.1% | -1.2% | 16.7
CC12CCC(C(=O)N3CCOCC3)([C@H](Br)C1=O)C2(C)C (some centres not stated) | . | 8.3% | . | . | . | .
O=C(c1cccc(F)c1)N1CCC2(CC1)CN(c1ccncc1)C2 | 12.1% | . | . | -4.0% | -9.8% | .
O=C(CCCC(=O)OCC(F)(F)C(F)F)Nc1nccs1 | 26.2%[38.3 µM] | -2.2%[46.1 µM] | ? | -2.5% | -1.6% | 2.8
SMILES | IMPase Li inh | NPSR antag | PNC inhibitor | HPGD block | ALDH1A1 inh | IMPase cell inh
COc1ccc(CCNC(=O)/C(=C/c2cccnc2)NC(=O)c2ccccc2)cc1OC | 2.3% | 1.4% | . | . | -5.2% | .
S=c1[nH]c(-c2ccc(Cl)cc2)cs1 | 2.3% | -12.1% | . | . | 3.16µM* | .
CN(C)c1ncc2nc(-c3cccc(C#N)c3)c(=O)n(C[C@H]3CCCO3)c2n1 | -3.9% | . | . | . | ? | .
COc1ccccc1Cn1c(SCC(N)=O)nc2c(oc3ccccc32)c1=O | -11.4% | -23.9% | . | . | 1.26µM* | .
COc1ccc(NC(=O)CC2CCCC2)cc1S(=O)(=O)N1CCCCC1 | 5.1% | -3.4% | -16.6 | -2.1% | 4.2% | .
O=C(Nc1ccc(N2CCN(C(=O)c3ccccc3)CC2)cc1)c1cc2ccccc2o1 | 53.3%[38.3 µM] | ? | -6.2 | 9.5% | ? | 27.1
CCOc1cc(C(=S)N2CCOCC2)ccc1OS(=O)(=O)c1ccc(NC(C)=O)cc1 | 4.5%[38.3 µM] | -8.4%[46.1 µM] | 27.4 | -20.2% | 6.0% | 7.6
Cc1ccc(S(=O)(=O)N[C@H](CO)C(=O)O)cc1 | -3.7% | . | . | -3.5% | 0.9%[13.5 µM] | .
COc1ccc(C2Nc3ccccc3C(=O)N2Cc2ccco2)cc1COc1ccc(F)cc1 (configuration not stated) | 14.3% | ? | 141.2 | ? | 2.51µM* | -1.2
CCOC(=O)CC(=O)CSc1ccc2nnc(-c3cccc(F)c3)n2n1 | 0.8%[38.3 µM] | 0.2%[46.1 µM] | -14.2 | ? | ? | 11.8
CN(C)c1ccc(/C=C(\C#N)c2nc3ccccc3c(=O)[nH]2)cc1 | . | . | . | . | . | -8.1
C=CCSC1=C(C#N)C(c2ccccc2Cl)CC(=O)N1 (configuration not stated) | 23.5%[38.3 µM] | -12.3%[46.1 µM] | 18.0 | -14.5% | 25.1µM* | -4.2
Cc1cc(/C=N/NC(N)=S)c(C)n1-c1ccc(Cl)c(Cl)c1 | 14.7% | -42.4% | 45.9 | ? | 15.8µM* | .
COc1ccc(/C=N\NC(=O)c2cccc([N+](=O)[O-])c2)cc1Cn1cc([N+](=O)[O-])cn1 | 11.5% | 16.7% | . | . | 20µM* | .
C=CCc1cc(C=O)cc(OCC)c1OCc1ccc(Cl)cc1 | 1.9% | -13.4% | 61.2 | -8.3% | -6.6% | .
O=C(Nc1ccc(C(=O)N2CCCC2)cc1)c1ccc2c(c1)OCO2 | 20.5%[38.3 µM] | -1.7%[46.1 µM] | -17.1 | 6.31µM* | ? | -1.7
Cc1ccc(S(=O)(=O)/N=C2/NC(=O)/C(=C/c3ccccn3)S2)cc1 | 3.0% | 49.3% | . | . | -0.8% | .
Cc1ccc(-c2ccc(CCC(=O)O)n2-c2cccc(O)c2)cc1 | 12.7%[38.3 µM] | -0.2%[46.1 µM] | 8.7 | -16.3% | ? | 5.1
CCn1c(N)c(C(N)=O)sc1=S | 7.4%[38.3 µM] | -1.8%[46.1 µM] | -5.7 | ? | 8.91µM* | -10.4

Bioassay records from PubChem.
